Data: PubChem BioAssay AID1159580 (chemical genetic matrix, 2015)
Screen size: about 5,500 compounds; about 2,000 (36%) were called active. About 18% were inconclusive and are not listed. Cut-off read from the data, not from the text of the source: active = normalized growth mostly below about 0.91 (no sharp cut-off); inconclusive = no clear call, values can overlap the other calls; inactive = mostly above about 0.92. Some of the results follow.

Assay: chemical genetic growth profiling, strain panel (AID 1159580);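 note: tested at 20 µM; growth read once vehicle control cultures reached saturation at 30 °C; 1 = growth at the plate median or of vehicle wells; lower values mean less growth of the strain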
Details: S. cerevisiae deletion strains, growth OD

Measured: normalized growth

COc1ccc(-c2oc3cc(OC)c(OC)c(OC)c3c(=O)c2OC)cc1OC
inactive: locus YAL021C, strain ccr4, hits give low values 0.98 | locus YAL026C, strain drs2, hits give low values 0.957 | locus YAL030W, strain snc1, hits give low values 0.979 | locus YBL061C, strain skt5, hits give low values 0.998 | locus YBR009C, strain hhf1, hits give low values 0.966 | locus YBR023C, strain chs3, hits give low values 0.986 | locus YBR171W, strain sec66, hits give low values 0.972 | locus YBR231C, strain swc5, hits give low values 0.968 | locus YBR279W, strain paf1, hits give low values 0.983 | locus YCL011C, strain gbp2, hits give low values 0.972 | locus YCL016C, strain dcc1, hits give low values 1 | locus YCL061C, strain MRC1, hits give low values 0.993 | locus YCL069W, strain vba3, hits give low values 0.977 | locus YCR088W, strain abp1, hits give low values 0.976 | locus YDL005C, strain med2, hits give low values 0.981 | locus YDL040C, strain nat1, hits give low values 0.982 | locus YDR001C, strain nth1, hits give low values 0.978 | locus YDR069C, strain doa4, hits give low values 0.972 | locus YDR137W, strain rgp1, hits give low values 0.966 | locus YDR159W, strain sac3, hits give low values 0.966 | locus YDR195W, strain ref2 0.982 | locus YDR297W, strain sur2, hits give low values 0.984 | locus YDR334W, strain swr1, hits give low values 0.97 | locus YDR335W, strain msn5, hits give low values 0.982 | locus YDR392W, strain spt3, hits give low values 0.767 | locus YEL003W, strain gim4, hits give low values 0.973 | locus YEL037C, strain rad23, hits give low values 0.956 | locus YEL061C, strain CIN8 (second series), hits give low values 0.971 | locus YER015W, strain faa2, hits give low values 0.99 | locus YER016W, strain bim1, hits give low values 0.986 | locus YER111C, strain swi4, hits give low values 0.976 | locus YER155C, strain BEM2 (second series), hits give low values 0.932 | locus YFR010W, strain ubp6, hits give low values 0.96 | locus YGL167C, strain pmr1, hits give low values 0.983 | locus YGL173C, strain kem1, hits give low values 0.996 | locus YGL227W, strain vid30, hits give low values 0.976 | locus YGL240W, strain doc1, hits give low values 0.973 | locus YGL253W, strain hxk2, hits give low values 0.92 | locus YHR013C, strain ard1, hits give low values 0.956 | locus YHR027C, strain rpn1, hits give low values 1 | locus YHR030C, strain SLT2, hits give low values 1.03 | locus YHR079C, strain IRE1, hits give low values 1.01 | locus YHR142W, strain chs7, hits give low values 0.933 | locus YJL092W, strain hpr5, hits give low values 0.966 | locus YJL095W, strain BCK1 (second series), hits give low values 0.987 | locus YJL095W, strain BCK1, hits give low values 0.972 | locus YJL115W, strain asf1, hits give low values 0.986 | locus YJL129C, strain trk1, hits give low values 0.979 | locus YJL154C, strain vps35, hits give low values 0.974 | locus YJL164C, strain tpk1, hits give low values 0.974 | locus YJL166W, strain qcr8, hits give low values 0.978 | locus YJL187C, strain SWE1, hits give low values 0.981 | locus YJR066W, strain TOR1, hits give low values 1 | locus YKL160W, strain elf1, hits give low values 0.998 | locus YKR026C, strain gcn3, hits give low values 0.976 | locus YKR091W, strain srl3, hits give low values 0.985 | locus YLL001W, strain dnm1, hits give low values 1 | locus YLL026W, hits give low values 0.989 | locus YLL041C, strain sdh2, hits give low values 0.977 | locus YLR027C, strain aat2, hits give low values 0.986 | locus YLR113W, strain HOG1, hits give low values 0.902 | locus YLR221C, strain rsa3, hits give low values 1.01 | locus YLR258W, strain gsy2, hits give low values 0.994 | locus YLR262C, strain YPT6 (second series), hits give low values 0.95 | locus YLR320W, strain mms22, hits give low values 0.99 | locus YLR342W, strain FKS1, hits give low values 0.959 | locus YLR357W, strain rsc2, hits give low values 0.96 | locus YLR370C, strain arc18, hits give low values 0.986 | locus YLR384C, strain iki3, hits give low values 0.996 | locus YML120C, strain ndi1, hits give low values 0.97 | locus YMR058W, strain fet3, hits give low values 0.971 | locus YMR125W, strain sto1, hits give low values 0.964 | locus YMR129W, hits give low values 0.976 | locus YMR205C, strain PFK2, hits give low values 0.997 | locus YMR231W, strain pep5, hits give low values 0.992 | locus YNL071W, strain lat1, hits give low values 0.969 | locus YNL183C, strain NPR1, hits give low values 0.956 | locus YNL209W, strain ssb2, hits give low values 0.993 | locus YNL248C, strain rpa49, hits give low values 0.967 | locus YNL322C, strain KRE1 (second series), hits give low values 0.989 | locus YNR049C, strain mso1, hits give low values 0.982 | locus YOR001W, strain rrp6, hits give low values 0.938 | locus YOR070C, strain gyp1, hits give low values 0.983 | locus YOR080W, strain dia2, hits give low values 0.987 | locus YOR083W, strain WHI5, hits give low values 0.998 | locus YOR106W, strain vam3, hits give low values 0.991 | locus YOR231W, strain MKK1, hits give low values 1.02 | locus YOR265W, strain rbl2, hits give low values 0.987 | locus YOR270C, strain vph1, hits give low values 0.863 | locus YOR290C, strain snf2, hits give low values 0.953 | locus YPL051W, strain arl3, hits give low values 1 | locus YPL078C, strain atp4, hits give low values 0.977 | locus YPL106C, strain sse1, hits give low values 0.969 | locus YPL240C, strain hsp82, hits give low values 0.995 | locus YPL256C, strain CLN2, hits give low values 1
